Drawing on PubChem BioAssay (NCATS), this text covers Potency for 22 compounds.

The subject of assay [1] is Zika virus NS2B-NS3 protease (unlinked complex). The assay is described as follows: Primary screen GU Rhodamine qHTS for Zika virus inhibitors: Unlinked NS2B-NS3 protease assay (AID 1347159). Also: nearly all actives have a fitted effect of over 60% in size. An outline of the steps: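 Noncovalent NS2B hydrophilic domain/NS3 protease complex (25 nM final) in 10 mM Tris-HCl pH 8.0, 0.01% Tween 20, preincubated 15 min with compounds (up to 114 microM), then 1.5 microM Rhodamine110 substrate. Fluorescence change over 15 min fitted to 4-parameter Hill.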

Assay [2] relates to Zika virus NS2B-NS3 protease (linked construct). Briefly: Primary screen NINDS Rhodamine qHTS for Zika virus inhibitors (AID 1347160). Also: nearly all actives have a fitted effect of over 55% in size. In short, it runs like this:
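Purified NS2B-NS3 protease with the NS2B hydrophilic domain joined by a flexible linker (25 nM) in 10 mM Tris-HCl pH 8.0, 0.01% Tween 20, preincubated 15 min at RT with compound; Rhodamine110 peptide substrate 1.5 µM; fluorescence change over 15 min; 4-parameter Hill fit.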

Assay [3] deals with Zika virus NS2B-NS3 protease. The assay is described as follows: Primary screen GU AMC qHTS for Zika virus inhibitors (AID 1347154). Also: nearly all actives have a fitted effect of over 70% in size. Also: potency is read from the fitted curve at half-maximal effect. An outline of the steps:
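Unlinked Zika NS2B hydrophilic domain/NS3 protease domain noncovalent complex (25 nM final) in 10 mM Tris-HCl pH 8.0, 0.01% Tween 20, with AMC peptide substrate. Fluorescence (ex 340, em 450 nm) change over 15 min, room temperature; percent inhibition fitted to 4-parameter Hill equation.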

A short description of assay [4]: Confirmatory screen NINDS Rhodamine qHTS for Zika virus inhibitors (AID 1347161). Also: potency is read from the fitted curve at half-maximal effect; nearly all actives have a fitted effect of over 60% in size. In short, it runs like this:
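In 10 mM Tris-HCl pH 8.0 containing 0.01% Tween 20, linked NS2B-NS3 protease (25 nM final) is exposed to test compounds for 15 min. Cleavage of 1.5 microM Rhodamine110 substrate is tracked by fluorescence over 15 min.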
(In general: Quantitative high-throughput screening tests each substance at several concentrations.)

Assay [5] has as its system Zika virus NS2B-NS3 protease (linked construct). The assay is described as follows: 384 well plate NINDS Rhodamine confirmatory qHTS for Zika virus inhibitors (AID 1347164).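 Also: fluorescence from protease cleavage of Ac-LKRR-rhodamine 110 substrate; top concentration of the series differs between compounds; nearly all actives have a fitted effect of over 65% in size.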 An outline of the steps: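 Fluorescence read at ex 485 nm/em 538 nm, 25 min after adding 10 microM Ac-LKRR-Rd substrate at room temperature in the dark; signal normalized to no-enzyme and no-inhibitor controls. Enzyme final 5, 30 or 60 nM; compounds, ~15 min preincubation.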

Each structure is given as a SMILES string. Records with an inconclusive call do not appear. Active and inactive are the calls of the source. Calls follow the shape of the dose curve; as a rule, active = well fitted curve in the direction sought with a large enough effect; inconclusive = small, poorly fitted or top-dose-only effect, or another doubt; inactive = no such curve, though single readings can be large; an effect the other way counts as inactive or inconclusive.

As for `CC(C)C(=O)Oc1ccc(CO)cc1[C@H](CCN(C(C)C)C(C)C)c1ccccc1`, the Potency entry in assay [1] and in assay [2] was “inactive” in each case.
Turning to `Cn1c(N2CCCCS2(=O)=O)nc(C(=O)NCc2ccc(F)cc2)c(O)c1=O`, the Potency result in assay [3], in assay [1] and in assay [2] was “inactive” each time.
With `Cc1c(NC(=O)c2ccc(C(C)(C)C)cc2)cccc1-c1cn(C)c(=O)c(Nc2ccc(C(=O)N3CCOCC3)cc2)n1`, the Potency entry in assay [1] and in assay [2] was “inactive” each time.
On to `CCOC(=O)C1=C(N)Oc2ccc(Br)cc2C1C(C#N)C(=O)OCC` (centres undefined), for which the Potency result in assay [3] and in assay [2] was “inactive” in each case.
For the compound `CO[C@H]1C=CO[C@@]2(C)Oc3c(C)c(O)c4c(O)c(c5c(c4c3C2=O)NC2(CCN(CC(C)C)CC2)N=5)=NC(=O)C(C)=CC=C[C@H](C)[C@H](O)[C@@H](C)[C@@H](O)[C@@H](C)[C@H](OC(C)=O)[C@H]1C`, the Potency entry in assay [3], in assay [1] and in assay [2] was “inactive” in each case.
Take `CC(C)(C)Cn1c(N)nc2ccc(-c3[nH]c(C(C)(C)C)nc3-c3ccc(F)cc3)nc21`: in assay [3], the Potency is 10.8 µM (active). Further, the Potency entry in assay [1] and in assay [2] was “inactive” each time.
As for `CN1CCN(CCOc2cc(OC3CCOCC3)c3c(Nc4c(Cl)ccc5c4OCO5)ncnc3c2)CC1`, the Potency entry in assay [3], in assay [1] and in assay [2] was “inactive” in each case.
Regarding `COc1cc2c(cc1OC)CN(CCc1ccc(NC(=O)c3cc(OC)c(OC)cc3NC(=O)c3cnc4ccccc4c3)cc1)CC2`, the Potency entry in assay [3], in assay [1] and in assay [2] was “inactive” each time.
For the compound `Cc1ccccc1C(C(=O)NC1CCCCC1)N(C(=O)Cn1ccnc1C)c1cccc(F)c1` (centres undefined), the Potency result in assay [3], in assay [1] and in assay [2] was “inactive” in each case.
Regarding `NC(=O)c1cnc(-c2ccc(C3(N)CCC3)cc2)c(-c2ccccc2)c1`, the Potency entry in assay [1] and in assay [2] was “inactive” in each case.
For `CC(=O)N(C)C1(c2ccccc2)CCN(CCC[C@]2(c3ccc(Cl)c(Cl)c3)CCCN(C(=O)c3ccccc3)C2)CC1`, the Potency result in assay [3], in assay [1] and in assay [2] was “inactive” each time.
Consider `COc1cc2ncnc(-n3nc(-c4ccccn4)nc3N)c2cc1OC`, for which the Potency result in assay [3], in assay [1] and in assay [2] was “inactive” throughout.
Regarding `CN(C)c1cc(NC(=O)CNC(C)(C)C)c(O)c2c1C[C@@H]1C[C@H]3[C@H](N(C)C)C(=O)C(C(N)=O)=C(O)[C@@]3(O)C(=O)C1=C2O`, in assay [4], the Potency was 4.41 µM (active). In addition, in assay [5], the Potency entry is “inactive”.
`O=c1cc(CN2CCOCC2)occ1OCCCCCSc1ccnc2cc(C(F)(F)F)ccc12`: the Potency entry in assay [1] and in assay [2] was “inactive” each time.
For `COc1cc(Nc2ncc(F)c(Nc3ccc4c(n3)NC(=O)C(C)(C)O4)n2)cc(OC)c1OC`, the Potency result in assay [3] and in assay [2] was “inactive” in each case.
For `CN(C)Cc1ccc(-c2nc3cccc4c3n2CCNC4=O)cc1`, the Potency entry in assay [1] and in assay [2] was “inactive” throughout.
Take `COCCOc1nc(-c2ccc(Cl)c(Cl)c2)n(-c2ccc(NC(=O)CCl)cc2)n1`: the Potency entry in assay [1] and in assay [2] was “inactive” each time.
Consider `COCCOC(=O)C1=C(C)NC2=C(C(=O)CC(c3ccccc3OC)C2)C1c1cccc(O)c1` (centres undefined), for which the Potency result in assay [1] and in assay [2] was “inactive” in each case.
Take `NC(=O)c1cccc(-c2cc(Nc3ccc(OC(F)(F)F)cc3)ncn2)c1`: the Potency entry in assay [3], in assay [1] and in assay [2] was “inactive” throughout.
For the compound `O=C(O)c1ccccc1C(=O)Nc1ccc(-c2ccccc2)cc1`, the Potency result in assay [1] and in assay [2] was “inactive” each time.
As to `Cc1nc(N)sc1-c1ccnc(Nc2ccc(N3CCOCC3)cc2)n1`, the Potency result in assay [3], in assay [1] and in assay [2] was “inactive” in each case.
In the case of `O=C(Nc1ccccc1-c1cn2c(CN3CCNCC3)csc2n1)c1cnc2ccccc2n1`, the Potency entry in assay [1] and in assay [2] was “inactive” each time.
